# Laboratory results published in ChEMBL document CHEMBL1157539, “Thousands of chemical starting points for antimalarial lead identification” (Nature, 2010).
# System: Plasmodium falciparum
# Assay: GSK_TCMDC: Inhibition of Plasmodium falciparum Dd2 in whole red blood cells, using parasite LDH activity as an index of growth. Test compounds present at 2uM
# Type: functional
row,Compound,Inhibition [%]
1,Oc1c(C(Nc2nc3ccccc3s2)c2ccc(OC(F)F)cc2)ccc2cccnc12 (configuration not stated),85
2,O=C(Nc1cc2cc(-c3ccc(CN4CCCCC4)cc3)ccc2n2cnnc12)NC1CCCC1,98
3,CCn1cc(C=C2Oc3c(ccc(O)c3CN3CCCCC3)C2=O)c2ccccc21,99
4,Cc1cccc2nc(-c3cccc(-c4cccc(NC(=O)c5ccc(=O)[nH]n5)c4)c3)[nH]c12,32
5,CC(CN1CCN(C)CC1)C(=O)Nc1cccc(-c2cccc(-c3nc4ccccc4[nH]3)c2)c1 (configuration not stated),19
6,CS(=O)(=O)Nc1ccc2[nH]cc(C3CCN(CC(O)C4CCN(C(=O)/C=C/c5ccc(Cl)c(Cl)c5)CC4)CC3)c2c1.O=C(O)C(F)(F)F (configuration not stated),0
7,Cc1cc(-c2cccc(CNC3CCCC3)c2)ccc1S(=O)(=O)NCCN1CCCC1.O=C(O)C(F)(F)F,7
8,O=C(CCNc1ccnc(NCC2CCCCC2)n1)Nc1ccccc1.O=C(O)C(F)(F)F,48
9,CN1CCN(c2ccnc3ccc(NC(=O)Nc4ccc(-c5ccncc5)c(C#N)c4)cc23)CC1,99
10,Cc1noc(C)c1-c1ccc2c(Nc3nccc4ccccc34)c(C(N)=O)cnc2c1,99
11,COc1cc(Cc2cnc(N)nc2N)cc(OCCn2ccccc2=O)c1OC,0
12,O=C(/C=C/c1ccc(C(F)(F)F)cc1)NCCCCCN1CCN(C(=O)Nc2ccc(Cl)cc2)CC1,0
13,CCCCCc1cnc2nc(N)nc(N)c2c1.O=S(=O)(O)CCO,6
14,Br.Oc1ccc(CCNCCCCCCNCCc2ccc(Br)cc2)cc1O,5
15,N#Cc1ccc(CN2CCCN(Cc3cccc(NC(=O)c4cc5ccccc5s4)c3)CC2)cc1.O=C(O)C(F)(F)F,36
16,CC(C(=O)NC1CCN(c2ccnc(Nc3ccc(F)cc3)n2)C1)c1ccc(Cl)cc1 (configuration not stated),90
17,COc1ccc2ncc(F)c(CCN3C4CCC3CC(NCc3ccc5c(c3)OCCO5)C4)c2n1.Cl (configuration not stated),35
18,COc1cccc2c(N/N=C/c3ccccc3[N+](=O)[O-])ccnc12,43
19,CCC[C@@H]([C@@H](CC(C)C)C(=O)N[C@@H](CCCCNC(=O)c1ccccn1)C(=O)Nc1nccs1)N(O)C=O,100

row,Compound,Inhibition [%]
1,C=C[C@H]1CN2CC[C@H]1C[C@H]2[C@H](O)c1ccnc2ccc(OC)cc12.O.O=S(=O)(O)O,22
2,Cc1ccc2c(=NN=CC=Cc3ccccc3)cc(C)[nH]c2c1,13
3,CN(c1ccc(NC(=O)Nc2cccc(Cl)c2)cc1)c1ccnc(N)n1.Cl,40
4,Cc1nc(NCCc2c[nH]cn2)cc(NCc2ccccc2)n1,5
5,O=C(NC1CCN(Cc2ccccc2)CC1)c1ccc(-c2nc3cc(Cl)c(Cl)cc3[nH]2)s1,99
6,CCCSc1nc2c(c(=O)n1CCc1ccccc1)C1(CCCC1)Cc1ccccc1-2,53
7,COc1ccc(NC(=O)/C=C/c2ccccc2Cl)cc1OCCN1CCC(Cc2cc3ccccc3[nH]2)CC1.Cl,8
8,O=C(C=Cc1ccc(Cl)c(Cl)c1)NCCCCCN1CCCC(CCCNS(=O)(=O)c2cccc3cccnc23)C1 (configuration not stated),16
9,COc1ccc(NC(=O)N2CCCN(CCCCCNC(=O)/C=C/c3ccc(Cl)cc3)CC2)cc1Cl,1
10,CC(C)CCNC(=O)C1Cc2c([nH]c3ccc(Br)cc23)C2(CCN(CCc3ccccc3)CC2)N1 (configuration not stated),61
11,Oc1ccc(CN2CCC(N3CCN(CCc4ccccc4)CC3)C(O)C2)cc1Cl (configuration not stated),77
12,Cc1nc(C)c(-c2ccc(C(=O)c3ccc(Cl)cc3)cc2)c(O)c1Br,95
13,COc1ccc(-c2ccccc2OCCCNc2nc(NCCc3ccc(O)cc3)nc(N3CCNCC3)n2)cc1.O=C(O)C(F)(F)F,3
14,CCOc1ccccc1N1CCN(CCCNC(=O)/C(=C/C=C/c2cc3cc(Cl)c(Cl)cc3[nH]2)OC)CC1,93
15,Cl.O=C(Nc1ccc(Cl)cc1)Nc1cccc(-c2cc(CNCCc3ccccc3)oc2-c2ccncc2)c1,92
16,COc1ccc(-c2nc(NC(=O)Cc3coc4cc(OC)ccc34)sc2C)cc1,77
17,CC(C)Oc1cc2c(cc1NS(=O)(=O)c1ccc(-c3ccc(Cl)s3)cc1F)CCN(C)CC2.Cl,1
18,CCC(C)NC(=O)CN1CN(c2ccccc2)C2(CCN(C(=O)c3ccc(C(C)(C)C)cc3)CC2)C1=O (configuration not stated),100
